This excerpt belongs to a sample that is enriched for hits.
Sa growth inh = S. aureus growth inhibition at 42 and 30 °C, primary screen, LtaS inhibitor project, RN4220, two temperatures | relative growth, % (concentration not given with the values) | 0.53% of 170,000 active | AID 720641, 2013 | OD600, 20 h, 42 °C; active compounds read low;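 active = relative growth at most 50% at the other temperature and 20+ points below 30 °C, or under 10% at both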
S aureus helic = inhibitors of S. aureus replicative helicase, primary screen, biochemical, fluorescence unwinding readout; inhibition, % (concentration not given with the values); 0.05% of 120,000 active; replicative DNA helicase (DnaC/DnaB), Staphylococcus aureus; purified S. aureus helicase, fluorescence unwinding assay; in the data active = inhibition above about 25%, passing the limit was not always enough;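 also: 0% = mean of negative control wells and 100% = mean of positive control wells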
HCMV NEC inh = inhibitors of HCMV UL50-UL53 interaction, biochemical, HTRF. inhibition, % (no concentration beside the values). normalized percent inhibition. HCMV UL50-UL53 nuclear egress complex (human cytomegalovirus). 0.15% of 190,000 active; in the data active = inhibition above about 27%, passing the limit was not always enough
An asterisk follows results filed as active; / = no result shown.

SMILES | Sa growth inh | S aureus helic | HCMV NEC inh
Cc1cccc(Cn2nnc3c(=O)[nH]c(C4CCCN(C(=O)c5ccccc5Cl)C4)nc32)c1 (stereo unspecified) | 92.8 | / | -6.3
COc1cccc(-c2nnc(NC(=O)c3ccc(S(=O)(=O)N(C)C)cc3)o2)c1 | 71.0 | 1.0 | /
COc1ccc(-c2nsc(NC(=O)C(C)Oc3ccc(Cl)c(C)c3)n2)cc1 (stereo unspecified) | 83.5 | / | 0.7
C#CCn1c(-c2nnc(CC)o2)cc2ccccc21 | / | / | -17.7
CCn1c(=O)cc(Nc2ccc(C)c(C)c2)[nH]c1=O | 2.4* | -23.0 | 10.4
CN(C)CC1COc2ccccc2C1=O (stereo unspecified) | -0.4* | / | -18.2
Cc1cc2ncc(-c3ccccc3)nc2cc1C | 104.4 | -16.0 | -36.2
CC(C)(C)C1CCc2nc(NC(=O)c3cccc(Cl)c3)sc2C1 (stereo unspecified) | 12.6* | / | -3.1
CNC(=O)Cc1ccc(-n2c(=O)c3ccccc3n(CC(=O)NC3CCCCC3)c2=O)cc1 | / | / | -7.0
Cc1nc(C)c(C(=O)O)c(-c2ccc(Cl)cc2)c1C(=O)O | 107.9 | -15.0 | -11.6
Oc1ccccc1/C=N/[n+]1ccccc1 | 85.7 | -1.0 | -2.7
CCCCSc1ncnc2c1cnn2-c1ccc(Cl)cc1 | 88.1 | 3.0 | -36.1
O=c1[nH]c(=O)n(C2C[C@@H](O)[C@@H](CO)O2)cc1F (stereo partly specified) | -0.7* | / | -44.2
Cc1ccc(Cc2c[nH]c(=S)s2)cc1 | 22.9* | 9.0 | 3.6
COc1ccc2[nH]cc(CCNC(=O)CCc3c(C)nc4c(c3C)c(=O)n(C)c(=O)n4C)c2c1 | / | / | -18.9
O=C1C(c2c(O)[nH]c3ccccc23)=Nc2ccccc21 | 90.5 | / | -14.6
Cc1ccc(CNC(=O)C2=NN(c3ccccc3)C(=O)CC2)cc1 | 88.7 | 39.0 | 4.6
Cc1cc(C)nc(NNC(=S)Nc2ccccc2C)n1 | 94.3 | -19.0 | 4.7
CN1CCC(N(C)Cc2csc(-c3ccc(Cl)cc3)n2)CC1 | -0.3* | -17.0 | -34.1
O=C(/C=C(\O)c1ccccc1)C(F)(F)C(F)F | -0.8* | 3.0 | -6.9
COc1nonc1NC(C)=O | 90.8 | 4.0 | 3.0
COc1ccc(NC(=O)COc2ccc(Cl)cc2)cc1CN1CCn2c(nc3ccccc32)C1 | / | / | -11.9
O=C(CCCn1c(SCC(=O)c2ccccc2)nc2ccccc2c1=O)NCc1ccccc1 | 115.9 | / | 4.8
CC1CCN2C(c3ccc(Cl)cc3)=CSC2=N1 (stereo unspecified) | 75.7 | 16.0 | -20.1
Cc1oc2c(c1C(=O)NCCCn1ccnc1)C(=O)c1ccccc1C2=O | -0.8* | 34.0 | /
SMILES | Sa growth inh | S aureus helic | HCMV NEC inh
COCc1cc(=O)n2[nH]cc(-c3ccc(Cl)cc3)c2n1 | 113.5 | 17.0 | -6.0
Cc1ccc(C)n1-c1ccc(C(=O)O)cc1O | 90.4 | -13.0 | 55.8*
O=C(CSc1nnc2[nH]c(=O)ccn12)NCc1ccc2c(c1)OCO2 | 97.9 | 7.0 | -36.3
CCc1c(C)nc2nc(NCc3cccc(C)c3)[nH]n2c1=O | / | / | -1.3
O=S(=O)(Nc1ccc2oc3c(c2c1)CCCC3)c1ccc(F)cc1 | 38.8* | 0.0 | -1.4
Cc1ccnc(SCC(=O)/C=C2\N(C)c3ccccc3C2(C)C)n1 | 119.8 | -16.0 | 2.7
Cc1cc(=O)[nH]c(O)c1C(=O)O | 107.9 | 5.0 | 64.6*
CCC(=O)NC(c1ccco1)c1cc(Cl)c2cccnc2c1O (stereo unspecified) | 71.7 | 5.0 | /
CCOC(=O)c1c(-c2ccccc2)oc2ccc(OC)cc12 | / | -13.0 | -18.9
CCCCCN1COc2ccc3c4c(c(=O)oc3c2C1)CCC4 | 100.9 | 19.0 | 22.0
Cc1cccc(N2C(=O)CSC(C)C2=O)c1 (stereo unspecified) | / | / | -10.4
Cc1ccnc(NC(c2ccsc2)c2c(NC(=O)c3ccccc3)sc3c2CCCC3)c1 (stereo unspecified) | / | / | -22.4
Cc1ccc(Cl)cc1NC(=O)CC(O)(C(F)(F)F)C(F)(F)F | -0.8* | 5.0 | -4.3
CCCn1cnc2cc(NCc3ccccc3O)ccc21 | 98.2 | 0.0 | /
COCCNC(=O)NCc1cc(C)n(-c2cccc(Cl)c2)c1C | / | / | -12.0
Oc1c(Br)cc(Br)c2cccnc12 | / | / | -42.7
Cc1cc(O)ccc1-n1c(=O)c2cc3c(=O)n(-c4ccc(O)cc4C)c(=O)c3cc2c1=O | 92.0 | 6.0 | /
Cc1ccc(S(=O)(=O)N2CCSc3ccccc32)cc1 | / | / | -9.0
O=C1CCCN1c1ccc(S(=O)(=O)Nc2ccc3oc4c(c3c2)CCCC4)cc1 | 115.2 | 6.0 | 5.9
COc1cc(/C=C2\C(=O)N(c3ccc(S(N)(=O)=O)cc3)N=C2C)cc(Cl)c1OCc1ccccc1 | / | / | 60.6*
O=C(Nc1nnc(C(F)(F)F)s1)c1ccccc1 | 54.6 | 13.0 | 13.6
CC1=C(C(=O)OCc2ccccc2)C2(O)C(=O)c3ccccc3C2(O)N1 (stereo unspecified) | 90.1 | -14.0 | 66.5*
O=C(CC1(O)C(=O)c2ccccc2C1=O)c1ccccc1 | 110.8 | 28.0 | -41.5
CCN1CC23C=CC(O2)C(C(=O)O)C3C1=O (stereo unspecified) | 100.0 | 1.0 | -2.5
Cc1ccccc1Cn1nnc2c(=O)[nH]c(C3CCN(C(=O)c4ccc(F)cc4)CC3)nc21 | 19.4 | / | 15.2
SMILES | Sa growth inh | S aureus helic | HCMV NEC inh
O=C1C=C(Nc2ccccc2)C(=O)c2ccccc21 | 24.2 | 19.0 | -58.3
O=C1c2ccccc2C(=O)C2(O)OCCOC12O (stereo unspecified) | 92.8 | 23.0 | 105.8*
COc1ccccc1C(=O)CSc1ccc(Cl)cc1 | 6.6* | -17.0 | -25.5
O=C(NCc1ccco1)C(c1ccccc1)N(C(=O)Cn1nnc2ccccc21)C1CCCC1 (stereo unspecified) | 109.8 | 21.0 | 20.9
CCCCC(=O)NC(c1ccco1)c1cc(Cl)c2cccnc2c1O (stereo unspecified) | 20.4* | -25.0 | -22.4
CCC(C(=O)Nc1cccc(Cl)c1)n1nc(C)c2c(C)n(-c3ccccc3)nc2c1=O (stereo unspecified) | / | / | -7.1
CC(=O)NCCc1csc(-c2ccc(Cl)cc2)n1 | / | / | -41.8
Cc1cc(C)c2cccnc2c1O | 3.0* | 21.0 | -32.0
O=C1CC(c2cccc(O)c2)C2=C(CC(c3cccs3)CC2=O)N1 (stereo unspecified) | 102.5 | 10.0 | -7.2
O=C1Oc2ccc3ccccc3c2C1(O)C(F)(F)F (stereo unspecified) | 85.0 | 17.0 | -9.4
COc1cc(/C=C2/C(=O)ON=C2C)cc(Cl)c1OCc1ccc(C)cc1 | 84.2 | 8.0 | /
Cc1cc(C)cc(Nc2cc(C)nc(-n3nc(C)cc3C)n2)c1 | -0.7* | 12.0 | -4.5
CCOC(=O)c1[nH]c(C)c(C)c1O | 99.2 | 9.0 | -8.0
O=C(O)CCC(=O)Nc1ccc2c(c1)oc1ccccc12 | 199.3 | 15.0 | 52.5*
C=Cn1cccc1C(=O)O | 116.5 | 15.0 | -15.1
